Screening results (PubChem)
An excerpt weighted towards active compounds, which were near 19% of everything screened.
Chronic BCR inh – inhibitors of chronic active B-cell receptor signaling | ABC-DLBCL IkBa-CBG/CBR reporter, luminescence ratio, 4 h | Potency, µM (highest dose often 46.1 µM), for inactives: at the top dose activity change, negative = inhibition, actives largely listed as inhibitors | 340,000 compounds, 0.05% hits | AID 493014; active means well fitted inhibition curve with a large enough effect in the signal ratio, with a control signal flat, not every such curve was filed as active; inconclusive means small, poorly fitted or top-dose-only effect, or effect the other way, or a change in a side signal; the % refers to the signal ratio;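 further: potency means the concentration at half of the fitted maximal effect; plate controls were basal doxycycline-induced cells for no effect and cells given 10 µM MG132 for full effect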
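Concentration-response series (up to 46 uM) were applied to TMD8 dual-reporter cells for 4 h at 37C with doxycycline. Green/red ratio, after filter-overlap correction, defined %Activity; red signal alone was normalised to basal cells and zero luminescence.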
MCF10A rerep – DNA re-replication induction in MCF 10a cells. MCF 10A DNA re-replication, Hoechst nuclear intensity, 48 h. Potency, µM (titrated, usually from 46.1 µM), inactives show at the top dose activity, positive = re-replication, actives largely listed as activators. 350,000 compounds, 2.9% hits; further: potency means the concentration at half of the fitted maximal effect; % of control where 0% means no effect; nearly all actives have a fitted effect of over 50% in size
TDP1 cell noCPT – qHTS for Inhibitors of human tyrosyl-DNA phosphodiesterase 1 (TDP1): qHTS in cells in absence of CPT; Potency, µM (titrated, usually from 46.2 µM), without a hit: at the highest dose activity change, negative = growth inhibition, most hits filed as inhibitors; 420,000 compounds, 15% hits; DT40 Tdp1-/- hTDP1 cells, no CPT, ATP luminescence, 48 h; further: potency means the concentration at half of the fitted maximal effect; on the % scale 0 is the no-effect control and ±100 the full control effect; nearly all actives have a fitted effect of over 55% in size
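Chicken DT40 Tdp1-/- cells complemented with human TDP1, screened without camptothecin (DMSO vehicle only), 400 cells/well. Compounds pin-transferred, cells incubated at 37 °C for at least 48 hr. Growth read as ATP-dependent luminescence (CellTiter-Glo, 30 min at RT).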
DT40 TDP1 CPT – growth inhibition of DT40 Tdp1-/-;hTDP1 cells with camptothecin (screen for TDP1 inhibitors) | AID 686979 | 420,000 compounds, 12% hits | chicken DT40 Tdp1-/-;hTDP1 cells + 20 nM CPT, ATP luminescence, 48 h | Potency, µM (top dose mostly 46.2 µM), inactives show at the highest dose activity change, negative = growth inhibition, actives largely listed as inhibitors; further: potency means the concentration at half of the fitted maximal effect; on the % scale 0 is the no-effect control and ±100 the full control effect; nearly all actives have a fitted effect of over 55% in size
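Cell growth measured by CellTiter-Glo luminescence after a minimum 48 h, 37 C compound exposure with 20 nM CPT in Tdp1-knockout DT40 cells stably expressing hTDP1, seeded 400/well; qHTS titration format.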
IL-1B inflam inh – blocks inflammasome-driven IL-1 beta release; THP-1 LPS/ATP IL-1B secretion, AlphaLISA, 16 h; active compounds read low; 360,000 compounds, 4.7% hits; activity change, % at 57.5 µM; AID 743279; in the data active means activity change below about -50%; inconclusive means mostly about -30% to -49%; further: on the % scale 0 is the no-effect control and ±100 the full control effect
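Secreted IL-1B measured by AlphaLISA bead assay after 16 h compound exposure of THP-1 cells; compounds (final up to 57.5 uM) added 1 h before LPS (250 ng/mL) and ATP (1.25 mM) stimulation; lower signal means less secretion.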
SW480 rereplic – inducers of DNA re-replication in SW480 colon cancer cells. AID 624297. SW480 DNA re-replication, Hoechst DNA content imaging, 48 h. 340,000 compounds, 1.8% hits. Potency, µM (doses to about 46.1 µM), for inactives: at the top dose re-replication activation, most hits filed as activators; further: potency means the concentration at half of the fitted maximal effect; % of control where 0% means no effect; nearly all actives have a fitted effect of over 55% in size
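SW480 cells exposed to compounds for 48 hr at 37 C, 5% CO2, then Hoechst-stained 40 min. Nuclear DNA content imaged by fluorescence scanning (405 nm excitation, 500-530 nm emission); re-replication scored as increased high-intensity nuclei.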
The depositor's hits bear a star; ? = inconclusive; nt = no result shown; [ ] = remark or other dose. Unless noted, the call rests on the fitted dose curve; in most records, active means well fitted curve in the direction sought with a large enough effect; inconclusive means small, poorly fitted or top-dose-only effect, or another doubt; inactive means no such curve, though single readings can be large; an effect the other way counts as inactive or inconclusive.

SMILES | Chronic BCR inh | MCF10A rerep | TDP1 cell noCPT | DT40 TDP1 CPT | IL-1B inflam inh | SW480 rereplic
CSCCC1NC2(C(=O)Nc3c(C)cc(Cl)cc32)[C@@H]2C(=O)N(C3CCCC3)C(=O)[C@H]12 (some centres undefined) | 0% | 27% | 21µM* | ? | -9 | ?
Cc1ccc(C)c(NC(=O)CN2C(=O)C3(SCC(=O)N3c3ccc(C)c(C)c3)c3ccccc32)c1 (centres undefined) | nt | nt | 18µM* | ? | nt | nt
COc1ccc(Cl)cc1C(=O)NCCCSc1ccccc1 | ? | 26% | ? | -11% | -54* | 10%
CCOC(=O)[C@]12CCCC=C1N(Cc1cccc3ccccc13)C(=O)[C@H](CC(=O)N1CCN(C(=O)c3ccco3)CC1)C2 | nt | nt | ? | ? | -24 | nt
CCC1=C(OC(=O)c2ccccc2)C(C)(C)C(c2ccccc2)OC1=O (centres undefined) | 5% | 0% | 23µM* | ? | 15 | -2%
O=C(CN1C(=O)c2cccnc2Oc2ccc(Cl)cc21)Nc1ccccc1F | 11% | 1% | 18µM* | ? | 5 | 5%
Cc1ccc(Nc2nc(NCCO)nc3c2cnn3C)cc1Cl | -10% | 30% | 15µM* | 21µM* | 9 | ?
N=c1c2c3c(sc2ncn1N)CCC3 | 3% | -6% | -18% | 2% | 44 | -3%
O=C(N/N=C/C=C/c1ccccc1[N+](=O)[O-])c1cccs1 | ? | ? | 8.2µM* | ? | 4 | -8%
CS(=O)(=O)c1ccccc1-c1nnc(NC(=O)Cc2ccccc2)o1 | -16% | -1% | -1% | -13% | -50* | 5%
CCc1ccc(NC(=O)CN2C(=O)C3(SCC(=O)N3c3ccccc3)c3ccccc32)cc1 (centres undefined) | nt | nt | ? | 21µM* | nt | nt
O=C(CN1C(=O)CC(c2ccccc2)=Nc2ccccc21)Nc1ccc(Br)cc1 | nt | nt | 21µM* | ? | nt | nt
O=C(CCC(=O)c1ccc(Cl)cc1)OCc1nc2ccsc2c(=O)[nH]1 | 0% | 11% | -2% | -17% | 16 | -8%
Cc1ccc2nc(N3C(=O)CNC3=S)sc2c1 | ? | 18µM* | ? | 15µM* | nt | ?
CCC1=C(c2ccc(C)cc2)S(=O)(=O)N=C1N1CCC(C(=O)NCCCN2CCCCC2C)CC1 (centres undefined) | 4% | -2% | -4% | -5% | -12 | -3%
COc1ccc(C2CC(c3ccccc3F)=NN2c2ccc(S(N)(=O)=O)cc2)cc1 (centres undefined) | ? | 2.1µM* | -27% | ? | -16 | 0.92µM*
CCN(CC)/C(N)=N/c1nc(C)cc(C)n1 | 0% | -6% | 2% | 6% | 38 | 1%
COc1cccc2c1OC[C@@H](CO)[C@H]2N(C)C(=O)Nc1ccc(Cl)cc1Cl | 15% | 4% | 10µM* | 13µM* | 23 | -4%
O=C(CN1CCN(Cc2ccccc2)CC1)c1ccc(Br)cc1 | ? | ? | -10% | ? | 21 | ?
c1cc2c(c(NCc3ccncc3)c1)CCCC2 | 4% | -3% | 12µM* | 12µM* | 16 | -9%
CCn1c(N2CCN(CC(=O)Nc3cccc(C)c3C)CC2)nc2ccccc21 | 0% | -2% | 21µM* | -23% | -17 | -5%
O=C1CCC(C(=O)OCC(=O)Nc2ccc(SC(F)F)cc2)=NN1 | nt | nt | -3% | 0% | -18 | nt
Cc1ccc(NC(=O)CN(C)C(=O)c2cc(S(=O)(=O)N(C)C)ccc2N2CCCC2)cc1 | 4% | -1% | -25% | ? | -10 | 0%
CCCC(CCC)C(N)=O | nt | nt | 4% | -1% | nt | nt
[O-]C(=C(C(=S)Nc1cccc2ccccc12)[n+]1cccc(CO)c1)c1ccc(Cl)s1 | nt | 18% | -28% | ? | -10 | -3%
SMILES | Chronic BCR inh | MCF10A rerep | TDP1 cell noCPT | DT40 TDP1 CPT | IL-1B inflam inh | SW480 rereplic
CN(CC(=O)Nc1ccccc1N1CCOCC1)S(=O)(=O)c1ccc(F)cc1 | -1% | 25% | 18µM* | 18µM* | -1 | 26%[9.22 µM]
NC(=O)Cn1cc(/C=N/NC(=O)c2ccc(Cn3cc(Cl)cn3)o2)c(-c2ccccc2)n1 | 1% | 0% | 1% | 6% | 22 | -5%
CSc1oc(-c2ccc(F)cc2)nc1S(=O)(=O)c1ccc(F)cc1 | 8% | -1% | 23µM* | 15µM* | 6 | -11%
COc1ccc(NC(=O)N(C)C[C@H]2Oc3c(NC(=O)Nc4ccc(C(F)(F)F)cc4)cccc3C(=O)N([C@H](C)CO)C[C@@H]2C)cc1 | ? | ? | 13µM* | 16µM* | ? | -5%
Cn1c(=O)c2c(nc(CN3CCCCC3)n2CCc2ccccc2)n(C)c1=O | 1% | 2% | ? | -15% | -4 | -9%
Cc1ccc(O)c(CNCCNCc2cc(C)ccc2O)c1 | ? | -25% | 13µM* | 10µM* | 117 | 15%
COc1cc2ccc(C(C)=NNC(N)=S)cc2cc1OC | nt | nt | 15µM* | ? | -25 | nt
COc1ccc(C(=O)c2cn(Cc3cccc(C)c3)c3cc4c(cc3c2=O)OCO4)cc1 | nt | nt | 26µM* | 16µM* | nt | nt
CCc1ccccc1NC(=O)C1(S(=O)(=O)c2ccc(C)cc2)CC1 | 1% | 8% | -16% | -18% | 12 | 11%
O=C(NCC1CCOCC1)C1Cc2c(-c3ccccc3Oc3ccccc3)ccnc2O1 (centres undefined) | nt | nt | ? | ? | -5 | nt
COc1ccc(S(=O)(=O)Oc2ccccc2C(=S)N2CCOCC2)cc1 | 0% | nt | nt | nt | nt | nt
